# System: SUM149
# Test: percent difference in area under dose-response curve of relative cell number, RPMI vs HPLM; higher = drug relatively more effective in HPLM than RPMI (negative = less effective in HPLM)
# Details: treatment time: 72 h; dose range: 10-point, 1 nM to 20 µM; media compared: RPMI vs HPLM
# Protocol: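 SUM149 triple-negative breast cancer cells, 500 cells/well in 384-well plates, were grown in RPMI or human plasma-like medium (HPLM) with 5% dialyzed FBS. They were pin-transferred with an anticancer plus metabolic-inhibitor library in 10-point dose series (20 µM to 1 nM). After 72 h, cells were fixed, stained with bisbenzimide and counted by Acumen plate cytometry. The AUC of relative survival vs dose was computed per medium, and the percent difference in AUC between RPMI and HPLM is reported.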
row,SMILES,percent difference in area under dose-response curve [%]
1,Cc1cccc(Nc2nc(-c3ccncc3)cs2)c1,-3.22
2,COc1cc2ncnc(Nc3ccc(F)c(Cl)c3)c2cc1OCCCN1CCOCC1 [Gefitinib],-2.1
3,CCn1c(-c2nonc2N)nc2c(C#CC(C)(C)O)ncc(OC[C@H]3CCCNC3)c21,4.22
4,O=C(O)C(=O)O.[NH-][C@@H]1CCCC[C@H]1[NH-].[Pt+2] [Oxaliplatin],-2.44
5,CC[C@]1(O)C[C@@H]2CN(CCc3c([nH]c4ccccc34)[C@@](C(=O)OC)(c3cc4c(cc3OC)N(C)[C@H]3[C@@](O)(C(=O)OC)[C@H](OC(C)=O)[C@]5(CC)C=CCN6CC[C@]43[C@@H]65)C2)C1 [Vinblastine],-27.2
6,CCNC(=O)c1noc(-c2cc(Cl)c(O)cc2O)c1-c1ccc(OC)cc1,-12.2
7,CC(=O)OC[C@H]1O[C@@H]([S-])[C@H](OC(C)=O)[C@@H](OC(C)=O)[C@@H]1OC(C)=O.CCP(CC)CC.[Au+] [Auranofin],-10.3
8,O=C(Nc1ccccc1-c1cn2c(CN3CCNCC3)csc2n1)c1cnc2ccccc2n1,-8.03
9,COc1cc(Nc2ncc(F)c(Nc3ccc4c(n3)NC(=O)C(C)(C)O4)n2)cc(OC)c1OC,6.12
10,COc1ccc(C2=N[C@H](c3ccc(Cl)cc3)[C@H](c3ccc(Cl)cc3)N2C(=O)N2CCNC(=O)C2)c(OC(C)C)c1 [Nutlin3b],2.03
11,CCCS(=O)(=O)Nc1ccc(F)c(C(=O)c2c[nH]c3ncc(-c4ccc(Cl)cc4)cc23)c1F [Vemurafenib],6.44
12,CS(=O)(=O)CCNCc1ccc(-c2ccc3ncnc(Nc4ccc(OCc5cccc(F)c5)c(Cl)c4)c3c2)o1 [Lapatinib],-5.33
13,Cc1cc2c(C(=O)NC[C@H](C)c3ccccc3)c(O)c(O)cc2c(O)c1-c1c(C)cc2c(C(=O)NC[C@H](C)c3ccccc3)c(O)c(O)cc2c1O [Sabutoclax],-9.94
14,CC(/C=C/C(=O)NO)=C\[C@@H](C)C(=O)c1ccc(N(C)C)cc1 [Trichostatin_A],-9.24
15,COC1=C2C[C@@H](C)C[C@H](OC)[C@H](O)[C@@H](C)/C=C(\C)[C@H](OC(N)=O)[C@@H](OC)/C=C\C=C(/C)C(=O)NC(=CC1=O)C2=O [Geldanamycin],-5.2
16,O=C(NC1CCNCC1)c1n[nH]cc1NC(=O)c1c(Cl)cccc1Cl,-11.2
17,Cc1csc(-c2nnc(Nc3ccc(Oc4ncccc4-c4ccnc(N)n4)cc3)c3ccccc23)c1,-35.1
18,CO[C@H]1/C=C\C=C(/C)C(=O)NC2=CC(=O)C(NCCN(C)C)=C(C[C@@H](C)C[C@H](OC)[C@H](O)[C@@H](C)/C=C(\C)[C@@H]1OC(N)=O)C2=O,-30.8
19,CN(Cc1cnc2nc(N)nc(N)c2n1)c1ccc(C(=O)N[C@@H](CCC(=O)O)C(=O)O)cc1 [Abitrexate],-8.44
20,CC[C@@H]1C(=O)N(C)c2cnc(Nc3ccc(C(=O)NC4CCN(C)CC4)cc3OC)nc2N1C1CCCC1,-23

row,SMILES,percent difference in area under dose-response curve [%]
1,N#CC[C@H](C1CCCC1)n1cc(-c2ncnc3[nH]ccc23)cn1 [Ruxolitinib],-7.13
2,Nc1ccccc1NC(=O)c1ccc(CNC(=O)OCc2cccnc2)cc1 [Entinostat],-2.21
3,Cc1cc(N2CCOCC2)cc2[nH]c(-c3c(NC[C@@H](O)c4cccc(Cl)c4)cc[nH]c3=O)nc12,-6.07
4,CN1CCC(CNc2ccc3ncc(-c4cccc(OC(F)(F)F)c4)n3n2)CC1 [SGI1776_free_base],-10.5
5,COc1cccc(-c2cc(F)ccc2[C@H]2Cc3nc(N)nc(C)c3C(=O)N2)n1,-28.8
6,CO[C@H]1C[C@@H]2CC[C@@H](C)[C@@](O)(O2)C(=O)C(=O)N2CCCC[C@H]2C(=O)O[C@H]([C@H](C)C[C@@H]2CC[C@@H](O)[C@H](OC)C2)CC(=O)[C@H](C)/C=C(\C)[C@@H](O)[C@@H](OC)C(=O)[C@H](C)C[C@H](C)/C=C/C=C/C=C/1C [Rapamycin],12.8
7,CC(=O)c1c(C)c2cnc(Nc3ccc(N4CCNCC4)cn3)nc2n(C2CCCC2)c1=O,-11.4
8,COC(=O)c1ccc2c(c1)NC(=O)/C2=C(\Nc1ccc(N(C)C(=O)CN2CCN(C)CC2)cc1)c1ccccc1,3.26
9,CC(C)n1c(/C=C/C(O)CC(O)CC(=O)O)c(-c2ccc(F)cc2)c2ccccc21 (stereo not given) [Fluvastatin_sodium],-8.4
10,Cc1cnc(Nc2ccc(OCCN3CCCC3)cc2)nc1Nc1cccc(S(=O)(=O)NC(C)(C)C)c1,-10.7
11,O=C(CCCCCCCn1cc(-c2cccnc2)nn1)Nc1ccccc1-c1ccccc1,0.587
12,C=C1/C(=C\C=C2/CCC[C@]3(C)[C@@H]([C@H](C)/C=C/[C@H](C)C(C)C)CC[C@@H]23)C[C@@H](O)C[C@@H]1O [Doxercalciferol],-7.1
13,C=CC(=O)N1CCC[C@@H](n2nc(-c3ccc(Oc4ccccc4)cc3)c3c(N)ncnc32)C1,7.26
14,O=C1c2c(O)ccc(O)c2C(=O)c2c(NCCNCCO)ccc(NCCNCCO)c21 [Mitoxantrone],-23.7
15,CN(Cc1cnc2nc(N)nc(N)c2n1)c1ccc(C(=O)N[C@@H](CCC(=O)O)C(=O)O)cc1 [Methotrexate],-7.17
16,CNC(=O)c1cc(Oc2ccc(NC(=O)Nc3ccc(Cl)c(C(F)(F)F)c3)cc2)ccn1 [Sorafenib],2.21
17,CCCCCCCCCCCCC/C=C/[C@@H](O)[C@H](CO)N(C)C [N_N_Dimethylsphingosine],6.06
18,O=C(O)c1ccc2cc(-c3ccc(O)c(C45CC6CC(CC(C6)C4)C5)c3)ccc2c1,-15
19,C[C@@H]1CN(CC(=O)Nc2ccc3c(c2)Cc2cccc(-c4cc(=O)cc(N5CCOCC5)o4)c2S3)C[C@H](C)O1,-5.04
20,Cn1cnc2c(F)c(Nc3ccc(Br)cc3Cl)c(C(=O)NOCCO)cc21,-3.35

# Reference: the supplement of paper PMC11383364
